An excerpt weighted towards active compounds, which were near 9.5% of everything screened.
Pf growth 48h = P. falciparum growth inhibition at 48 hours (one generation); Potency, µM (highest dose often 28.7 µM), hits mostly inhibitors; P. falciparum luciferase growth in erythrocytes, 48 h; hit rate 5.9% among 310,000; active means well fitted inhibition curve with a large enough effect; inconclusive means small, poorly fitted or top-dose-only effect, or another doubt; inactive means no such curve, though single readings can be large or run the other way
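In quantitative HTS format, infected erythrocytes bearing luciferase-reporter parasites were treated for a single generation at 37 C. Luminescence after adding detection reagent served as the growth measure.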
RE007 growth inh = less growth of the S. pombe RE007 Vpr strain; S. pombe RE007 Vpr strain, BacTiter-Glo ATP luminescence, 24 h; Potency, µM (series often up to 92.2 µM), most hits filed as inhibitors; AID 651644; hit rate 0.21% among 360,000; active means well fitted falling curve with a large enough effect; inconclusive means small, poorly fitted or top-dose-only effect; inactive means no such curve, though single readings can be large or run the other way; further: nearly all actives have a fitted effect of over 50% in size
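Fission yeast RE007 carrying one integrated HIV-1 vpr copy, seeded at OD 0.01 in PMG+AL medium with 23 nL pinned compound. Grown 24 h at 30 degrees; viability read by BacTiter-Glo luminescence after 5 min.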
NS1 function inh = blocks influenza NS1 protein function | Potency, µM (highest dose often 46.1 µM) | hit rate 0.4% among 270,000 | AID 2326; further: actives are rising curves; nearly all actives have a fitted effect of over 50% in size
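Compounds were scored for reversing the slow growth caused by influenza A NS1 in S. cerevisiae, measured by optical density at 600 nm. Assay medium contained 2% galactose at pH 6.0; NS1-free yeast of the same strain were the positive control.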
SARS PLP yeast = blocks SARS-CoV papain-like protease in a yeast assay; hit rate 0.19% among 330,000; Potency, µM (doses to about 32.9 µM), usual class: activators; S. cerevisiae expressing SARS-CoV PLpro, growth rescue; further: nearly all actives have a fitted effect of over 55% in size
Pf growth 96h = inhibits malaria parasite growth, 96 h; hit rate 6.9% among 320,000; Potency, µM (doses to about 28.7 µM), most hits filed as inhibitors; P. falciparum luciferase reporter growth, 96 h; active means well fitted inhibition curve with a large enough effect; inconclusive means small, poorly fitted or top-dose-only effect, or another doubt; inactive means no such curve, though single readings can be large or run the other way
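Two parasite generations (96 h, 37 C, 5% CO2) of compound exposure in infected erythrocytes (0.05% parasitemia, 2% hematocrit). Luciferase-reporter P. falciparum; decreased luminescence indicates inhibited growth, aimed at apicoplast-acting delayed death.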
Large screens that a line does not name were inactive; ! = a repeat was not active. Unless noted, the call rests on the fitted dose curve.

Cc1oc(=O)oc1CN1CCN(c2cc3c(cc2F)c(=O)c(C(=O)O)c2n3C(C)S2)CC1 (configuration not stated)	Pf growth 48h 2.39µM, Pf growth 96h 1.69µM (no result: RE007 growth inh, NS1 function inh, SARS PLP yeast)
C=C(C)CNC(=S)N/N=C(\C)c1ccc(-n2ccnc2)cc1	RE007 growth inh inconclusive, Pf growth 96h 5.86µM (no result: Pf growth 48h)
C#CCOc1c(/C=C\c2nc(O)c([N+](=O)[O-])c(=O)[nH]2)cc(Br)cc1OC	Pf growth 48h 5.22µM, Pf growth 96h inconclusive
CCNC(=O)c1cccc(NC(=O)c2cc(C3CC3)nc3c2cnn3C(C)C)c1	Pf growth 48h inconclusive, Pf growth 96h inconclusive (no result: NS1 function inh)
COc1cccc(C(=O)Nc2cc(C(=O)NCc3ccc(C)cc3)ccc2N2CCC3(CC2)CC(c2cccc(Br)c2)=NO3)c1	Pf growth 48h 10µM (no result: NS1 function inh)
Cc1cc(C)n(-c2ccc(C(=O)Nc3ccc(S(=O)(=O)NCc4ccco4)cc3)cc2)n1	Pf growth 48h 13µM
Cc1onc(-c2ccccc2)c1CNC(=O)Nc1ccc(C(F)(F)F)cc1	Pf growth 48h 6.57µM, Pf growth 96h 4.15µM
O=C1c2ccccc2C(=O)N1c1ccc(Cc2ccc(N3C(=O)c4ccccc4C3=O)cc2)cc1	none (no result: Pf growth 48h, RE007 growth inh, SARS PLP yeast, Pf growth 96h)
C[C@@H]1CN([C@H](C)CO)C(=O)CCCn2nncc2CO[C@H]1CN(C)Cc1ccccc1C(F)(F)F	none (no result: Pf growth 48h, NS1 function inh, SARS PLP yeast, Pf growth 96h)
CCOc1ccccc1CNC(=O)c1ccc(NC(=O)C2=C(C)OCCS2)cc1	Pf growth 48h inconclusive, Pf growth 96h 6.6µM
Cc1cccc(OCc2nnc(SCC(=O)N(C)C3CCCCC3)o2)c1	Pf growth 48h inconclusive (no result: NS1 function inh)
CC(C)n1ncc2c(C(=O)NCCOc3ccccc3F)cc(C3CC3)nc21	none (no result: Pf growth 48h, NS1 function inh, Pf growth 96h)
CCN(CC)CCn1c(=S)[nH]c2cc3c(cc2c1=O)OCO3	NS1 function inh inconclusive, Pf growth 96h 10µM
COc1ccccc1Nc1nc(N)nc(CSC(=S)N2CCN(c3ccccc3)CC2)n1	Pf growth 48h inconclusive, Pf growth 96h inconclusive (no result: NS1 function inh)
NC1=NC[C@H](Cc2ccc(O)cc2)N1CCc1cc(C(F)(F)F)cc(C(F)(F)F)c1	Pf growth 48h 5.2µM, Pf growth 96h 2.1µM
CCS(=O)(=O)Nc1c(C(=O)OC)[nH]c2ccccc12	none (no result: Pf growth 96h)
CC1C(=O)N(Cc2ccc(F)cc2)c2ccccc2N1C(=O)c1c(F)cccc1F (configuration not stated)	Pf growth 48h inconclusive, Pf growth 96h 12µM
Cc1ccc(C2CN=NC23CCc2ccccc2C3=O)cc1 (configuration not stated)	RE007 growth inh inconclusive, Pf growth 96h 3.7µM (no result: Pf growth 48h)
Brc1ccc2c(c1)OCCOCCOCCOCCOCCOCCO2	none
O=C(c1cc(-c2ccco2)on1)N1CCN(C(c2ccccc2)c2ccccc2)CC1	Pf growth 48h 11.7µM
Oc1ccc(Cc2cc(Cl)cc(Cl)c2O)cc1Cl	none (no result: Pf growth 48h, RE007 growth inh, SARS PLP yeast, Pf growth 96h)
CCCOc1ccc(C(F)(F)F)cc1NC(=O)c1cc(C)on1	none (no result: NS1 function inh)
O=C(O)Cc1ccc(N=Nc2c(O)c(C(=O)O)cc3ccccc23)cc1	Pf growth 96h inconclusive
CCOc1cc2c(cc1OCC)-n1cccc1C(c1ccc(OC)cc1)NC2 (configuration not stated)	Pf growth 48h inconclusive, Pf growth 96h inconclusive
Nc1ccc2c(c1)N1CCN=C1S2	none
Cc1ccc(C)c(S(=O)(=O)NCc2ccc(C(=O)NCc3ccco3)cc2)c1	Pf growth 48h inconclusive, Pf growth 96h 9.28µM
O=C(NC(=S)NCCCN1CCOCC1)c1cccc2ccccc12	Pf growth 48h inconclusive, Pf growth 96h 6.6µM (no result: NS1 function inh)
COc1ccccc1CN1CCN(C(CC(C)C)c2nnnn2Cc2cccs2)CC1 (configuration not stated)	Pf growth 48h 13.1µM
Cc1nn(Cc2ccccc2Cl)c2sc(C(=O)NCc3ccc4c(c3)OCO4)cc12	NS1 function inh inconclusive, Pf growth 96h 11.7µM (no result: Pf growth 48h)
COCCNC(=O)C1(C)CCCN(C(=O)c2cc(OC)c(OC)c(OC)c2)C1 (configuration not stated)	none (no result: Pf growth 48h, NS1 function inh, SARS PLP yeast, Pf growth 96h)
COc1ccc(C(=O)Oc2c(CN3CCOCC3)cc(Cl)c3cccnc23)cc1	Pf growth 48h 15µM (no result: Pf growth 96h)
COc1ccccc1N1CCN(C(=O)CSc2ccc3c(C)cc(C)nc3n2)CC1	Pf growth 48h 10µM
NC(=O)C1CCN(CC(O)CSc2ccccc2)CC1 (configuration not stated)	none
CCOc1ccc(OCC)c(NC(=O)CN(c2ccc(OC)cc2)S(=O)(=O)c2c(C)noc2C)c1	Pf growth 48h 13µM, NS1 function inh inconclusive, Pf growth 96h inconclusive
CCC(C)[C@H]1CN=C(N)N1CCCc1cc(OC)c(OC)c(OC)c1 (some centres not stated)	Pf growth 48h 10µM, Pf growth 96h 13µM
CCOC(=O)C1(CC)NC(c2ccc(OC)cc2OC)C2C(=O)N(C)C(=O)C21 (configuration not stated)	Pf growth 96h inconclusive
CCCC(c1nnnn1CCOC)N1CCN(c2nc3ccccc3s2)CC1 (configuration not stated)	Pf growth 48h inconclusive (no result: NS1 function inh)
Cc1cccc(C)c1Nc1nnc(SCC(=O)Nc2cc(S(=O)(=O)N3CCCCC3)ccc2Cl)s1	Pf growth 48h 13µM, NS1 function inh inconclusive, Pf growth 96h inconclusive
Cn1c(N)c(C(=O)COC(=O)c2cc(S(=O)(=O)N3CCOCC3)ccc2F)c(=O)n(C)c1=O	none (no result: Pf growth 48h, NS1 function inh, Pf growth 96h)
COc1cccc(C(=O)Nc2cc(S(=O)(=O)N3CCOCC3)ccc2N2CCOCC2)c1	none (no result: Pf growth 48h, NS1 function inh, SARS PLP yeast, Pf growth 96h)
CCN(CC)c1ccc(SS(=O)(=O)O)cc1	Pf growth 48h 13.1µM, Pf growth 96h 10.4µM!
COCc1cc(=O)[nH]c(N2CCN(c3ccccc3OC)CC2)n1	Pf growth 96h 8.28µM
CCc1nc(NCC2CC2)c2nnn(Cc3ccccc3)c2n1	none (no result: Pf growth 48h, NS1 function inh, SARS PLP yeast, Pf growth 96h)
COC(=O)Cn1c(=NC(=O)c2ccc(Cl)s2)sc2cc(C)ccc21	NS1 function inh inconclusive
CCn1cc([N+](=O)[O-])c(C(=O)N2N=C(c3ccccc3)CC2c2ccc([N+](=O)[O-])cc2)n1 (configuration not stated)	Pf growth 48h 13.1µM, NS1 function inh inconclusive, Pf growth 96h inconclusive
CC(=O)O[C@]1(C(C)=O)CC[C@H]2[C@@H]3C=C(C)C4=CC(=O)CC[C@@H]4[C@H]3CC[C@@]21C	Pf growth 48h 13.1µM, Pf growth 96h inconclusive (no result: NS1 function inh, SARS PLP yeast)
Cc1cc(C(F)(F)F)nn1CC(=O)NCc1ccccc1	Pf growth 96h 7.4µM (no result: Pf growth 48h)
Cc1cccc(N(C)S(=O)(=O)c2nnc(NC(=O)c3ccco3)s2)c1	Pf growth 96h inconclusive
CCOC(=O)N1CCN(S(=O)(=O)c2c(C)nc3scc(C)n3c2=O)CC1	Pf growth 48h inconclusive
Cc1cc(C)nc(/N=C(\N)Nc2ccc([N+](=O)[O-])cc2)n1	none
O=C(c1n[nH]c2ccccc12)N1CCN(S(=O)(=O)c2ccc(Cl)cc2)CC1	Pf growth 48h 2.08µM, Pf growth 96h inconclusive (no result: NS1 function inh)
CCCCn1nc(C(=O)NCC(c2cccs2)N2CCOCC2)c2ccccc2c1=O (configuration not stated)	Pf growth 48h 9.3µM, Pf growth 96h inconclusive (no result: NS1 function inh)
O=C1N[C@@H](Cc2ccccc2)C(=O)N2[C@@H]3N(S(=O)(=O)c4ccccc4)c4ccccc4[C@]3(Br)C[C@@H]12	none (no result: Pf growth 48h, NS1 function inh, SARS PLP yeast, Pf growth 96h)
FC(F)(F)c1cccc(Nc2nc(N3CCOCC3)nc(N3CCOCC3)n2)c1	Pf growth 48h inconclusive, Pf growth 96h inconclusive
NC(=O)NCCS[C@H]1CCCC[C@@H]1O	none (no result: Pf growth 48h, RE007 growth inh, SARS PLP yeast, Pf growth 96h)

Source: PubChem (National Center for Advancing Translational Sciences (NCATS))
